IL1B secr inh: qHTS for Inhibitors of Inflammasome Signaling: IL-1-beta AlphaLISA Primary Screen; activity change, % at 57.5 µM; THP-1 LPS/ATP IL-1B secretion, AlphaLISA, 16 h; stronger effect = lower value; 4.7% of 360,000 active; in the data active means activity change below about -50%; inconclusive means mostly about -30% to -49%
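THP-1 cells pretreated 1 hr with compounds (up to 57.5 uM final), then stimulated with LPS (250 ng/mL final) plus ATP (1.25 mM final); secreted IL-1B measured by AlphaLISA after 16 hr, decreased signal indicating inhibition.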
Gal4-VP16 FLuc: VP16 counterscreen qHTS for inhibitors of ROR gamma transcriptional activity. Drosophila S2 Gal4-VP16 UAS-luciferase, luminescence, 20 h. Potency, µM (highest dose often 53.6 µM), without a hit: top-dose activity, negative = inhibition, usual class: inhibitors. 3.5% of 310,000 active;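 further: Gal4-VP16 expression switched on by copper sulfate through the metallothionein promoter; potency means the concentration at half of the fitted maximal effect; nearly all actives have a fitted effect of over 50% in size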
DT40 TDP1 no CPT: qHTS for Inhibitors of human tyrosyl-DNA phosphodiesterase 1 (TDP1): qHTS in cells in absence of CPT | DT40 Tdp1-/- hTDP1 cells, no CPT, ATP luminescence, 48 h | Potency, µM (highest dose often 46.2 µM), for the others: at the top dose activity change, negative = growth inhibition, most hits filed as inhibitors | 15% of 420,000 active | AID 686978, 2013; further: potency means the concentration at half of the fitted maximal effect; nearly all actives have a fitted effect of over 55% in size
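Growth kinetics read by CellTiter-Glo luminescence after ≥48 hr at 37 °C. Cells: DT40 Tdp1-/- stably carrying human TDP1, 400 per well, compound exposure in the absence of CPT (DMSO vehicle).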
ELG1 DNA repair: qHTS screen for small molecules that inhibit ELG1-dependent DNA repair in human embryonic kidney (HEK293T) cells expressing luciferase-tagged ELG1; HEK293T ELG1-luciferase reporter, luminescence, 16 h; DNA damage induced by 5-fluorouridine; Potency, µM (series often up to 46.1 µM), for the others: at the top dose activity change, negative = inhibition, hits mostly inhibitors; 2.3% of 330,000 active; AID 504467, 2011; further: potency means the concentration at half of the fitted maximal effect; nearly all actives have a fitted effect of over 55% in size
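5-Fluorouridine DNA damage + compound/DMSO, 2,000 cells/well, 16 h, 37 °C/5% CO2. ONE-Glo, 30 min RT, luminescence. Readout = decrease in reporter signal.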
TDP1 cell CPT: qHTS for Inhibitors of human tyrosyl-DNA phosphodiesterase 1 (TDP1): qHTS in cells in presence of CPT; chicken DT40 Tdp1-/-;hTDP1 cells + 20 nM CPT, ATP luminescence, 48 h; 12% of 420,000 active; Potency, µM (top dose mostly 46.2 µM), without a hit: at the highest dose activity change, negative = growth inhibition, actives largely listed as inhibitors; further: potency means the concentration at half of the fitted maximal effect; nearly all actives have a fitted effect of over 55% in size
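Chicken DT40 Tdp1-/- cells stably complemented with human TDP1 were seeded at 400 cells/well in medium containing 20 nM camptothecin, exposed to pin-transferred compounds, and grown at 37 °C for at least 48 hr. Viability was read as ATP luminescence.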
RORg inh: qHTS for inhibitors of ROR gamma transcriptional activity. Drosophila S2 Gal4-RORgamma UAS-luciferase reporter, 20 h. Potency, µM (highest dose often 53.6 µM), inactives show at the top dose activity change, negative = inhibition, actives largely listed as inhibitors. 5.4% of 310,000 active; further: potency means the concentration at half of the fitted maximal effect; nearly all actives have a fitted effect of over 60% in size
Target sequence (P51450 whole entry, looked up, the tested form may be a part): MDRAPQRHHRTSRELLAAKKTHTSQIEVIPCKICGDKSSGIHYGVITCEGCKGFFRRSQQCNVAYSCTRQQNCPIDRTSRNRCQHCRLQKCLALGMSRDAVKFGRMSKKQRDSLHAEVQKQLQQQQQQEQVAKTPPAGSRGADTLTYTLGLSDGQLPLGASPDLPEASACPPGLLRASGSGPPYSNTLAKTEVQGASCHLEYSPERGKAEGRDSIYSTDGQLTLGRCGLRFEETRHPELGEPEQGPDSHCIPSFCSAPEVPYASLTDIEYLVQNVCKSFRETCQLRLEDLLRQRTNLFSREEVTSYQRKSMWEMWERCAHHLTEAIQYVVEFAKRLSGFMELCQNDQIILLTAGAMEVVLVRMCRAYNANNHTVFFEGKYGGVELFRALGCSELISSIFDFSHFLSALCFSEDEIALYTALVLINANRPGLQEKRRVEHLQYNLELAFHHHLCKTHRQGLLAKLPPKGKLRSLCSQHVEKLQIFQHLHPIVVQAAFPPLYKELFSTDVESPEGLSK
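ROR gamma transcriptional activity was tracked as Gal4-UAS luciferase output in stably transfected Drosophila Schneider cells, with compound added 1 hr before 700 uM copper sulfate induction and a 20 hr ambient-temperature incubation.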
The depositor's hits bear a star; ? = inconclusive; · = no result given; [ ] = remark or other dose. Shown are actives, neighbours in structure and some others; about 21% of the full set was active somewhere. Unless noted, the call rests on the fitted dose curve; in most records, active means well fitted curve in the direction sought with a large enough effect; inconclusive means small, poorly fitted or top-dose-only effect, or another doubt; inactive means no such curve, though single readings can be large; an effect the other way counts as inactive or inconclusive. On the % scale 0 is the no-effect control and ±100 the full control effect.

SMILES	IL1B secr inh	Gal4-VP16 FLuc	DT40 TDP1 no CPT	ELG1 DNA repair	TDP1 cell CPT	RORg inh
CCOc1ccc(CCNC(=O)c2ccc3[nH]c(C)c(C)c3c2)cc1	·	·	21µM*	·	?	·
CC(=O)/C=C/c1ccccc1O	-1	6%	?	6%	0%	-34%
Fc1ccc(/C=C2\CCCC3=C2NC(=S)NC3c2ccc(F)cc2)cc1 (stereo not drawn)	·	?	·	9%	·	8.9µM*
C/C(=N\NC(=S)NC(C)C)c1ccc(Cl)c([N+](=O)[O-])c1	-92*	?	18µM*	3%	18µM*	?
CCOC(=O)c1cc(-c2ccccc2)sc1NC(=O)c1ccc(OC)c(OC)c1	-3	-14%	?	-7%	13µM*	13%
O=C(N/C(=C/c1ccccc1F)C(=O)N1CCCCC1)c1ccccc1	0	-10%	5%	1%	7%	24%
CCCS(=O)(=O)NC(=O)C1(C)CCCN(C(=O)c2ccc3c(c2)OCO3)C1 (stereo not drawn)	44	·	-1%	·	?	·
Clc1cc(Cl)cc(C2=N[C@@H](Cc3ccccc3)CO2)c1	·	3%	·	·	·	-29%
COc1cccc(CNC(=O)Cn2nc(-c3ccc(Cl)cc3)ccc2=O)c1	15	-6%	?	13%	?	-5%
COc1ccc(C2(CNC(C)=O)CCOCC2)cc1OC	18	-7%	3%	-7%	2%	-27%
COc1cc(/C=N/NC(=O)c2nc(-c3ccccc3)n(-c3ccccc3)n2)ccc1O	-3	-6%	-23%	?	5%	-1%
COc1cc(NC(=O)CSc2nc(C3CC3)nc3ccccc23)cc(OC)c1	-16	-3%	?	-17%	-5%	-5%
CCCC(=O)Nc1ccc(C(=O)NNC(=S)NC(=O)c2cccs2)cc1	14	-22%	?	?	?	10µM*
COC(=O)C1CCCN1C(=O)COc1ccc(Cl)cc1Br (stereo not drawn)	8	-16%	?	20%	18µM*	2%
O=C(NCC[C@@H]1CC[C@@H](NC(=O)c2cnccn2)[C@@H](CO)O1)c1ccc2c(c1)OCO2	44	·	0%	·	-2%	·
N#CCN1C(=O)C2CCCN2c2ccc(S(=O)(=O)N3CCOCC3)cc21 (stereo not drawn)	-7	2%	-2%	-1%	-8%	-3%
C[C@]12C(=O)N(c3ccc(Cl)cc3)C(=O)N1[C@H]1c3ccccc3OC[C@@H]1[C@H]2c1ccccc1	-6	-3%	?	12%	?	-14%
CCOC(=O)c1cc(-c2ccccc2)sc1NC(=O)C(C)Sc1nnc(C)s1 (stereo not drawn)	-77*	-4%	-84%	?	-59%	?
CCn1c(C)nc2cc(C(=O)NN=C(C)c3ccc(C#N)cc3)ccc21	-4	·	-19%	-14%	5%	·
O=C(NC1CCCC1)N[C@@H]1CC[C@@H](CC(=O)N2CCOCC2)O[C@@H]1CO	24	·	9%	·	2%	·
COc1ccccc1Nc1nn2c(=O)c3ccc(C(=O)N4CCC(C)CC4)cc3nc2s1	-5	-10%	18µM*	15µM*	23µM*	-5%
Cc1ccc(C(C(=O)NC2CCCC2)N(C(=O)Cc2cccs2)c2ccc(C)c(C)c2)o1 (stereo not drawn)	-74*	0%	22µM*	-8%	?	2%
COc1ccc(NC(=O)c2cc(S(=O)(=O)N3CCOCC3)ccc2C)cc1S(=O)(=O)N1CCOCC1	4	·	-18%	?	-18%	·
COc1ccc(NC(=O)C2CCN(c3cnccn3)CC2)cc1OC	-3	-17%	-23%	14%	15%	2%
CN1CCN(C(=O)/C=C/c2ccc(Cl)cc2)CC1	-24	-7%	7%	?	6%	29%
SMILES	IL1B secr inh	Gal4-VP16 FLuc	DT40 TDP1 no CPT	ELG1 DNA repair	TDP1 cell CPT	RORg inh
NCCCCCCNS(=O)(=O)c1ccc2c(Cl)cccc2c1	·	28µM*	11µM*	·	13µM*	?
CN(C)S(=O)(=O)c1ccc(N2CCN(S(=O)(=O)c3ccc(F)cc3)CC2)c(Cl)c1	-25	13%	18µM*	?	18µM*	?
Cc1cccc(NC(=O)c2cc(NC(=O)C3CCCCC3C(=O)O)ccc2Cl)n1 (stereo not drawn)	33	1%	-26%	2%	-10%	-18%
O=C(NCc1ccccc1)C1C(=O)Nc2ccccc2C(=O)N1Cc1ccccc1 (stereo not drawn)	-9	·	?	·	6%	·
CC1CCC(CN2C(Nc3ccccc3)=NC[C@@H]2C)CC1 (stereo partly drawn)	0	6%	?	-2%	18µM*	0%
O=C(c1cccc2ccccc12)C1CCCN(C(=O)CCc2cnccn2)C1 (stereo not drawn)	14	-5%	8.2µM*	-19%	?	34%
CC1(C)Cc2c(c(N3CCOCC3)nc3sc(-c4ccc(C(=O)O)o4)c(N)c23)CO1	?	3%	?	2.6µM*	-8%	?
COc1ccc(/C=N/Nc2c(Cl)cc(Cl)cc2Cl)cc1CN1CCOCC1	-12	3%	15µM*	?	16µM*	31%
Cc1ccn2c(C(=O)N/N=C\c3cccs3)c(C)nc2c1	18	1%[0.365 µM]	-20%	0%	-11%	?
COc1ccc(Cl)cc1NC(=O)CSc1cn(CC(=O)N2CCCCCC2)c2ccccc12	·	·	12µM*	·	13µM*	·
O=C1N[C@@H](Cc2c[nH]c3ccccc23)C(=O)N[C@H]1Cc1ccccc1	-1	·	1%	·	1%	·
CN1CCc2nc(SCC(=O)Nc3ccc(OC(F)(F)F)cc3)c(C#N)c(-c3cccs3)c2C1	-25	-6%	23µM*	?	15µM*	2%
COc1ccc2c(c1)cc1c(=O)n(CC(=O)NC(C)C)nc(C)n12	·	·	-15%	·	-6%	·
CCOc1ccc(-n2cc(-c3ccccc3)c3c(NC4CCCC4)ncnc32)cc1	·	·	13µM*	·	15µM*	·
O=C(CSc1cn(CC(=O)N2CCCCC2)c2ccccc12)Nc1ccc(C(F)(F)F)cc1	·	·	-23%	·	-16%	·
